# Hits are enriched below; roughly 14% of the tested compounds scored in any of these assays.
# FBPA Giardia inh: qHTS Assay for Inhibitors of Fructose-1,6-bisphosphate Aldolase from Giardia Lamblia; purified Giardia FBPA; Potency, µM (top dose mostly 59.6 µM), for inactives: at the highest dose activity, negative = inhibition, actives largely listed as inhibitors; 290,000 compounds, 0.71% hits; A8B2U2; further: potency means the concentration at half of the fitted maximal effect; nearly all actives have a fitted effect of over 55% in size
# Target sequence (A8B2U2 whole entry, looked up): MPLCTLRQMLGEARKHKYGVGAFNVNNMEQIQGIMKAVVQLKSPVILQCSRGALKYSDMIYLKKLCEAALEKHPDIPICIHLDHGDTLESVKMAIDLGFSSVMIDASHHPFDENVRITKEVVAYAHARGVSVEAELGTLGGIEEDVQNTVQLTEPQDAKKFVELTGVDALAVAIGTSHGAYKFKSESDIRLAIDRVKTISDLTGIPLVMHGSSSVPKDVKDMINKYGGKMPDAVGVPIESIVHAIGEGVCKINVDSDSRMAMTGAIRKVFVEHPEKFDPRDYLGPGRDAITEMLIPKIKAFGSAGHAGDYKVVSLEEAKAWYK
#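 40 nM FBPA preincubated 10 min at RT with compound (up to 57.5 uM final), then substrate plus GAPDH/TPI/NAD/arsenate coupling and diaphorase/resazurin added. Fluorescence read after 20 min at RT, 525/598 nm.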
# Pf growth 96h: Primary qHTS for delayed death inhibitors of the malarial parasite plastid, 96 hour incubation. 320,000 compounds, 6.9% hits. P. falciparum luciferase reporter growth, 96 h. Potency, µM (doses to about 28.7 µM), for inactives: at the highest dose activity change, negative = inhibition, hits mostly inhibitors; further: potency means the concentration at half of the fitted maximal effect
#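 Cell-based qHTS: luciferase-tagged P. falciparum in erythrocytes (2% hematocrit, 0.05% parasitemia final) incubated with compounds for 96 hours, 37 C, 5% CO2; luciferase detection reagent then added and luminescence measured.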
# Sm TGR inh: qHTS Assay for the Inhibitors of Schistosoma Mansoni Peroxiredoxins; 360,000 compounds, 3% hits; AID 485364, 2010; purified TGR, DTNB reduction, TNB absorbance 405 nm; Potency, µM (series often up to 114 µM), for the others: at the top dose activity change, negative = inhibition, usual class: inhibitors; further: potency means the concentration at half of the fitted maximal effect; nearly all actives have a fitted effect of over 60% in size
#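 TGR 20 nM + NADPH 100 uM (dispensed conc.), cpd preinc 15 min RT; start with NADPH (500 uM addition) then DTNB (15 mM addition). Kinetic TNB absorbance, 405 nm filter. Four-parameter Hill fit across titration.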
# HCMV inh: qHTS Assay for inhibitors of the human cytomegalovirus (HCMV) | activity change, negative = inhibition, % at 57.5 µM | 410,000 compounds, 4.5% hits | HFF cells, HCMV-luciferase reporter, 72 h; stronger effect = lower value | AID 1259415, 2018; in the data active means activity change below about -60%; inconclusive means no clear call, values can overlap the other calls; inactive means above about -39%
#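 Steps: HFFs plated, 16 h 37C; compounds added; HCMV-luciferase added to MOI 1 PFU/cell; 72 h 37C; OneGlo reagent, 5 min room temperature; luminescence read, normalized to controls.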
# Pf growth 48h: Primary qHTS for delayed death inhibitors of the malarial parasite plastid, 48 hour incubation; P. falciparum luciferase growth in erythrocytes, 48 h; 310,000 compounds, 5.9% hits; Potency, µM (highest dose often 28.7 µM), without a hit: top-dose activity change, negative = inhibition, usual class: inhibitors; further: potency means the concentration at half of the fitted maximal effect
#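 Erythrocytes infected with P. falciparum carrying an integrated firefly luciferase reporter (2% hematocrit, 0.1% parasitemia final) were exposed to compounds in RPMI 1640 with 0.5% Albumax at 37 C, 5% CO2. Growth inhibition was scored as reduced luminescence.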
# An asterisk follows results filed as active; i = inactive; ? = inconclusive; · = no result shown; ! = not confirmed by another sample; [ ] = dose if it differs, or a comment. Unless noted, the call rests on the fitted dose curve; in most records, active means well fitted curve in the direction sought with a large enough effect; inconclusive means small, poorly fitted or top-dose-only effect, or another doubt; inactive means no such curve, though single readings can be large; an effect the other way counts as inactive or inconclusive. On the % scale 0 is the no-effect control and ±100 the full control effect.
SMILES,FBPA Giardia inh,Pf growth 96h,Sm TGR inh,HCMV inh,Pf growth 48h
COc1ccc(S(=O)(=O)Nc2ccc3c(c2)OCO3)cc1,-5%,40%,3%,-10,?
Nc1ccc(NC(=O)CCN2CCOCC2)cc1,-12%,?,58%,-3,?
CSc1ccc(Cn2c(C)c(C(=O)NCc3cccs3)sc2=O)cc1,·,·,·,43,·
CCOC(=O)C1(C)CCCN1C(=O)c1ccc2ccccc2c1 (centres undefined),·,·,·,-5,·
CC1(C)CC(=O)c2cc(OCC(=O)N3CCCCCC3)ccc2O1,3%,13µM*,5%,17,?
CCOc1ccc2nc(C)cc(Nc3ccc4c(c3)OCCO4)c2c1,1%,2.6µM*,-29%,9,?
CC1(C)CC(=O)C(C=NCCN2CCN(C(=O)Cc3ccc(F)cc3)CC2)=C(O)C1,-9%,8%,?,-18,4%
C[n+]1c(-c2ccccc2)cc(CCCCc2cc(-c3ccccc3)[n+](C)c(-c3ccccc3)c2)cc1-c1ccccc1,-14%,0.93µM*,-31%,-98*,13µM*
Cc1cccc(OCCCn2ccnc2)c1,2%,0%,2%,-16,9.3µM*
Cc1ccc(S(=O)(=O)Nc2nc(C)c(C(=O)NN)s2)cc1,11%,0%,71µM*,-1,51%
O=C(CN1CCN(C(c2ccccc2)c2ccccc2)CC1)N1CCN(c2ccccc2)CC1,-11%,?,-23%,13,12µM*
O=S(=O)(NCCc1csc2nc(-c3ccccc3)nn12)c1cccs1,·,·,-24%,-37,·
CCOc1ccc(OCC(=O)N(CCC2=CCCCC2)c2c(N)n(Cc3ccccc3)c(=O)[nH]c2=O)cc1,·,?,-5%,-84*,?
COc1ccc(Cc2c3cc(OC)c(OC)cc3cc[n+]2C)cc1OC,?,8.3µM*,13µM*,·,?
Cc1cc(/C=c2\sc3nc4ccccc4n3c2=O)c(C)n1-c1ccc(C(=O)O)cc1,-12%,58%,-14%,-37,16%
CC(C)(C)NNC(=S)Nc1cccc(F)c1,?,8.3µM*,-22%,13,10µM*
CNC(=O)C(=O)Nc1cc2c3c(c1)C(C)C(=O)N3CCC2 (centres undefined),·,-30%,-6%,-4,10%
COc1ccc(C2CC(=O)N3CN(c4ccc(C)c(Cl)c4)CSC3=C2C#N)cc1 (centres undefined),?,?,45µM*,-9,·
CCN1CCN(C(=S)NC(=O)c2cccs2)CC1,?,-24%,42%,?,?
COc1cc([N+](=O)[O-])ccc1-c1ccc(C(=O)Nc2ccc(NC(C)=O)cc2)o1,-11%,-5%,20µM*,?,8%
Cc1n[nH]c(=O)c2c(NC(=O)CSc3nnnn3-c3ccc(O)cc3)oc(C)c12,·,-3%,?,-67*,45%
CCCC(=O)N(c1ccc2oc(-c3ccccc3)c(C(=O)OCC)c2c1)S(=O)(=O)c1ccc(C)cc1,·,·,1%,-24,·
Cc1nc2cc(-c3ccc(Cl)cc3)nn2c(NCCN(C)C)c1C,-4%,10µM*,·,30,?
CCOc1ccccc1/C=C(/NC(=O)c1ccccc1)C(=O)N1CCCCC1,6%,98%,8%,·,?
Cc1ccc(NC2=C/C(=N/S(=O)(=O)c3cccs3)c3ccccc3C2=O)cc1C,?,11%,-3%,62,0.66µM*
SMILES,FBPA Giardia inh,Pf growth 96h,Sm TGR inh,HCMV inh,Pf growth 48h
CC(C)CCNC(=O)C1(c2cccs2)CCOCC1,5%,4%,7%,5,-7%
CC(=O)c1ccccc1OCC(O)CN1CCN(CCN2C(=O)c3cccc4cccc(c34)C2=O)CC1 (centres undefined),1%,10%,-2%,-65*,?
O=C(C1CCC1)N1CCc2cc(S(=O)(=O)Nc3ccc4c(c3)OCO4)ccc21,3%,13%,-4%,-72*,?
CN(C)c1ccc(CNS(=O)(=O)c2ccc3[nH]c4c(c3c2)CCCCC4)cc1,·,·,0%,-65*,·
Cn1c(-c2c(N)n(CCCc3ccccc3)c3nc4ccccc4nc23)nc2ccccc21,·,-6%,8%,42,?
CC1(c2ccc3ccccc3c2)NC(=O)N(CC(=O)N2CCCC(C(F)(F)F)C2)C1=O (centres undefined),·,?,-9%,-38,-5%
CC(C)N1CCCC(C)(C(=O)Nc2ccccc2)C1 (centres undefined),·,·,·,1,·
C=C(C)C1CC=C(C)/C(=N/NC(=O)COc2ccc(C)cc2)C1 (centres undefined),6%,-8%,7%,?,-7%
COc1ccccc1NC(=S)NC1CC2CCC1C2 (centres undefined),-1%,?,-13%,?,-12%
Cc1cc(C)c(-c2c(N)cc(Br)cc2Br)c(N)c1,·,·,·,-27,·
CCCCCCCCN1C(=O)[C@H](CC(=O)N2CCN(C(=O)C3CC3)CC2)C[C@@]2(C(=O)OC)CC(C)(C)CC=C12,·,·,·,7,·
CCCCCCCC/C=C\CCCCCCCCCCCC(=O)O,10%,·,·,·,·
COC(=O)C1=C(c2ccc(F)cc2OCc2ccccc2)C[C@@H]2CC[C@H]1N2C(=O)NCc1ccc([N+](=O)[O-])cc1,·,?,-5%,4,12µM*
Cc1ccc(-c2nc(Nc3ccc(N4CCOCC4)cc3)c3ccccc3n2)cc1,-19%,?,-6%,-19,13µM*
Cc1ccc(CNC(=O)c2ccc3c(c2)N(Cc2ccccc2Cl)C(=O)CS3)cc1,·,·,6%,-38,·
COC(=O)N1CCC[C@@]2(CCN(c3ccccc3)C2)C1,-15%,·,·,·,·
Cn1c(N)c(C(=O)CSc2nnc(C3CC3)n2N)c(=O)n(C)c1=O,·,0%,-14%,-15,7%
O=C(CN(C1CCCCC1)S(=O)(=O)c1ccccc1)NCc1cccnc1,-2%,9.3µM*,-24%,-6,-30%
Fc1ccc(N2Cc3ccccc3-n3nncc3C2)cc1,·,·,·,-104*,·
COc1ccc(NC(C)=O)cc1CP(=O)(c1ccccc1)c1ccccc1,8%,-11%,-4%,-34,-12%[0.00184 µM]

# Bioassay records (PubChem)
